Experimental data published in PubChem BioAssay (EPA / NIEHS).
Activity calls are given as the source filed them. Rule for the calls: active = hit-call score of the fitted dose curve at least 0.9, where 1 is the maximum; inactive = score below 0.9.

Tests used:
[1] = read-out: Vascular endothelial growth factor receptor 2 (Homo sapiens) (UniProt P35968); test: BSK_4H_VEGFRII: BioMAP Diversity Plus: 4H Assay for Vascular endothelial growth factor receptor 2 (VEGFR2) Biomarker Activity (AID 2283031); details: primary human endothelial cells (HUVEC); actives raise or lower the signal
Method in brief: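 Primary human umbilical vein endothelial cells in the BioMAP 4H system were dosed with test chemical, and 24 h later VEGFRII was measured by ELISA. Activity was fitted bidirectionally against DMSO as negative control and baseline.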

[2] = read-out: Human Leukocyte Antigen - DR isotype (HLADR), HLA-DRA (gene 3122); test: BSK_BE3C_HLADR: BioMAP Diversity Plus: BE3C Assay for Human Leukocyte Antigen - DR isotype (HLADR) Biomarker Activity (AID 2283032); details: primary human bronchial epithelial cells; actives raise or lower the signal
Method in brief: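 Signal came from an ELISA for HLA-DR in human bronchial epithelial primary cells harvested 24 h after treatment; gain- and loss-of-signal fitting used DMSO controls as reference.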

[3] = read-out: Vascular cell adhesion molecule 1 (VCAM1), VCAM1 (gene 7412); test: BSK_4H_VCAM1: BioMAP Diversity Plus: 4H Assay for Vascular cell adhesion molecule 1 (VCAM1) Biomarker Activity (AID 2283033); details: primary human endothelial cells (HUVEC); actives raise or lower the signal
Method in brief: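 Endpoint derived from bidirectional fitting against DMSO controls of VCAM-1 ELISA signal in umbilical vein endothelial cells sampled at 24 h following treatment.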

[4] = read-out: Interferon-gamma inducible Protein 10 (IP10), CXCL10 (gene 3627); test: BSK_BE3C_IP10: BioMAP Diversity Plus: BE3C Assay for Interferon-gamma inducible Protein 10 (IP10) Biomarker Activity (AID 2283034); details: primary human bronchial epithelial cells; actives raise or lower the signal
Method in brief: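 Using primary human bronchial epithelial cultures, the assay captures IP-10 by ELISA one day (24 h) after exposure. Parallel SRB staining of total protein flags overt cytotoxicity. Fits run bidirectionally relative to DMSO.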

[5] = read-out: Monokine induced gamma interferon (MIG), CXCL9 (gene 4283); test: BSK_BE3C_MIG: BioMAP Diversity Plus: BE3C Assay for Monokine induced gamma interferon (MIG) Biomarker Activity (AID 2283035); details: primary human bronchial epithelial cells; actives raise or lower the signal;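 note: MIG protein measured by ELISA in BE3C cultures after 24 h of dosing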
Method in brief: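 MIG level was determined by ELISA after 24 h chemical treatment of primary human bronchial epithelial cells. Values were fitted bidirectionally with DMSO as the negative control and activity baseline.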

[6] = read-out: Transforming growth factor beta 1 (TGFb1), TGFB1 (gene 7040); test: BSK_BE3C_TGFb1: BioMAP Diversity Plus: BE3C Assay for Transforming growth factor beta 1 (TGFb1) Biomarker Activity (AID 2283036;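 note: TGF-b1 protein level measured by ELISA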); details: primary human bronchial epithelial cells; actives raise or lower the signal
Method in brief: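 In this human primary bronchial epithelial system, an ELISA quantified TGF-b1 one day after dosing. Endpoint changes in either direction were fitted relative to DMSO.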

[7] = read-out: Plasminogen activator inhibitor-1 (PAI1), SERPINE1 (gene 5054); test: BSK_BE3C_PAI1: BioMAP Diversity Plus: BE3C Assay for Plasminogen activator inhibitor-1 (PAI1) Biomarker Activity (AID 2283037); details: primary human bronchial epithelial cells; actives raise or lower the signal
Method in brief: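 PAI-1 biomarker levels in treated human bronchial epithelial cells are determined by ELISA at 24 h. Both increases and decreases relative to DMSO are fitted.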

[8] = read-out: Urokinase-type plasminogen activator receptor (uPAR), PLAUR (gene 5329); test: BSK_BE3C_uPAR: BioMAP Diversity Plus: BE3C Assay for Urokinase-type plasminogen activator receptor (uPAR) Biomarker Activity (AID 2283039); details: primary human bronchial epithelial cells; actives raise or lower the signal;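 note: cells exposed to compound for one day before measurement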
Method in brief: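 A uPAR ELISA serves as the readout, taken 24 h after treating primary human bronchial epithelial cells. Responses in either direction are fitted against DMSO, which defines baseline activity.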

[9] = read-out: Interleukin-6 (IL6), IL6 (gene 3569); test: BSK_CASM3C_IL6: BioMAP Diversity Plus: CASM3C Assay for Interleukin-6 (IL6) Biomarker Activity for (AID 2283040); details: primary human coronary artery smooth muscle cells; actives raise or lower the signal
[10] = read-out: Tissue plasminogen activator (tPA), PLAT (gene 5327); test: BSK_BE3C_tPA: BioMAP Diversity Plus: BE3C Assay for Tissue plasminogen activator (tPA) Biomarker Activity (AID 2283041); details: primary human bronchial epithelial cells; actives raise or lower the signal
Method in brief: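 Bidirectional curve fitting relative to DMSO defined activity, with tPA detected by ELISA in chemically treated human bronchial epithelial primary cells at 24 hours.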

[11] = read-out: Interleukin-8 (IL8), CXCL8 (gene 3576); test: BSK_CASM3C_IL8: BioMAP Diversity Plus: CASM3C Assay for Interleukin-8 (IL8) Biomarker Activity (AID 2283042); details: primary human coronary artery smooth muscle cells; actives raise or lower the signal;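 note: IL-8 protein level quantified by ELISA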
[12] = read-out: Human Leukocyte Antigen - DR isotype (HLADR), HLA-DRA (gene 3122); test: BSK_CASM3C_HLADR: BioMAP Diversity Plus: CASM3C Assay for Human Leukocyte Antigen - DR isotype (HLADR) Biomarker Activity (AID 2283043); details: primary human coronary artery smooth muscle cells; actives raise or lower the signal;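 note: cell-surface HLA-DR protein level quantified by ELISA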
[13] = read-out: Macrophage colony-stimulating factor (MCSF), CSF1 (gene 1435); test: BSK_CASM3C_MCSF: BioMAP Diversity Plus: CASM3C Assay for Macrophage colony-stimulating factor (MCSF) Biomarker Activity (AID 2283044); details: primary human coronary artery smooth muscle cells; actives raise or lower the signal;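 note: M-CSF protein amount quantified by ELISA after 24 h exposure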
[14] = read-out: Low-density lipoprotein receptor (LDLR), LDLR (gene 3949); test: BSK_CASM3C_LDLR: BioMAP Diversity Plus: CASM3C Assay for Low-density lipoprotein receptor (LDLR) Biomarker Activity (AID 2283045); details: primary human coronary artery smooth muscle cells; actives raise or lower the signal;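 note: LDLR protein level on the cell surface quantified by ELISA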
[15] = read-out: Monocyte Chemoattractant Protein-1 (MCP1), CCL2 (gene 6347); test: BSK_CASM3C_MCP1: BioMAP Diversity Plus: CASM3C Assay for Monocyte Chemoattractant Protein-1 (MCP1) Biomarker Activity (AID 2283046); details: primary human coronary artery smooth muscle cells; actives raise or lower the signal;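 note: MCP-1 level quantified by ELISA 24 h after dosing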
[16] = BSK_CASM3C_Proliferation: Cell Proliferation Assessment in the BioMAP Diversity Plus: CASM3C Assay (AID 2283047); details: primary human coronary artery smooth muscle cells;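 note: sulforhodamine B total protein stain as relative cell number at 560 nm; sub-confluent cells exposed 48 h before staining; fitted both ways against DMSO so gain or loss of cell number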
[17] = read-out: Monokine induced gamma interferon (MIG), CXCL9 (gene 4283); test: BSK_CASM3C_MIG: BioMAP Diversity Plus: CASM3C Assay for Monokine induced gamma interferon (MIG) Biomarker Activity (AID 2283048); details: primary human coronary artery smooth muscle cells; actives raise or lower the signal
[18] = read-out: serum amyloid A (SAA), SAA1 (gene 6288); test: BSK_CASM3C_SAA: BioMAP Diversity Plus: CASM3C Assay for serum amyloid A (SAA) Biomarker Activity (AID 2283049); details: primary human coronary artery smooth muscle cells; actives raise or lower the signal;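 note: SAA protein level quantified by ELISA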
[19] = BSK_CASM3C_SRB: Viability Assessment in the BioMAP Diversity Plus: CASM3C Assay (AID 2283050); details: primary human coronary artery smooth muscle cells
[20] = read-out: urokinase plasminogen activator (uPA), PLAU (gene 5328); test: BSK_BE3C_uPA: BioMAP Diversity Plus: BE3C Assay for urokinase plasminogen activator (uPA) Biomarker Activity (AID 2283038); details: primary human bronchial epithelial cells; actives raise or lower the signal;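 note: uPA protein level quantified by ELISA in cell cultures; uPA read one day after compound addition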
Method in brief: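 Human primary bronchial epithelial cells were exposed to chemical for 24 h, then uPA levels were measured by ELISA. Responses were fitted bidirectionally against DMSO as negative control and baseline. Parallel SRB staining of total protein gauged overt cytotoxicity.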

Measured: AC50

CC1(C)NC(=O)N(c2ccc([N+](=O)[O-])c(C(F)(F)F)c2)C1=O
active: [13] 11.8 µM | [16] 11.8 µM
not listed: [20]
inactive: all other assays above

O=C(OCCCCCCOC(=O)c1ccccc1)c1ccccc1
inactive: all assays above

C[C@]12CC[C@@H]3c4ccc(O)cc4CC[C@H]3[C@@H]1CC[C@H]2O
active: [16] 13.2 µM
not listed: [20]
inactive: all other assays above

CC[C@@H]1C[C@H](N(Cc2cc(C(F)(F)F)cc(C(F)(F)F)c2)C(C)=O)c2cc(C(F)(F)F)ccc2N1C(=O)OC(C)C
active: [14] 1.22 µM | [16] 1.37 µM
not listed: [20]
inactive: all other assays above

COc1cccc([C@H](O)C2CCN(CCc3ccc(F)cc3)CC2)c1OC
active: [3] 12.9 µM
not listed: [20]
inactive: all other assays above

Cc1oc2c(NC(=O)c3c(Cl)cccc3Cl)cccc2c1C(C)(C)O
active: [2] 18.1 µM | [9] 33.2 µM | [10] 15.1 µM | [14] 15.6 µM | [16] 20 µM
not listed: [20]
inactive: all other assays above
